# Measured values published in the supplement of paper PMC4466140.
# Assays:
# Experiment in all cases: SPOT peptide array binding signal intensity (averaged, normalized) (arbitrary units (background-subtracted, floor 0; scale differs between SH3 domains)); higher = stronger binding of the SH3 domain to the peptide
# AgAbp1 = molecular target: AgAbp1
# In short: (§1)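 GST-fused SH3 domains, from four yeast species, were produced in E. coli BL21(DE3) and captured on glutathione Sepharose. Membranes of cellulose carrying synthetic 15-mer peptides, in which cysteines had been replaced by serines, were exposed to each domain at 10 μg/ml overnight at 4°C in TBS-based blocking buffer. After anti-GST antibody, an HRP anti-mouse secondary and luminol, spots were imaged and quantified using Genespotter. Binding signal is normalized and background-subtracted spot intensity, averaged over replicates, in arbitrary units that differ between domains.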
# AgBbc1 = molecular target: AgBbc1
# In short: as §1
# AgBem1-D1 = molecular target: AgBem1-D1
# In short: as §1
# AgBzz1-D1 = molecular target: AgBzz1-D1
# In short: as §1
# AgBzz1-D2 = molecular target: AgBzz1-D2
# In short: as §1
# AgCyk3 = molecular target: AgCyk3
# In short: as §1
# AgFus1 = molecular target: AgFus1
# In short: as §1
# AgHof1 = molecular target: AgHof1
# In short: as §1
# AgHse1 = molecular target: AgHse1
# In short: as §1
# AgLsb1 = molecular target: AgLsb1
# In short: as §1
# AgLsb4 = molecular target: AgLsb4
# In short: as §1
# AgMyo5 = molecular target: AgMyo5
# In short: as §1
# AgNbp2 = molecular target: AgNbp2
# In short: as §1
# AgRvs167 = molecular target: AgRvs167
# In short: as §1
# AgSho1 = molecular target: AgSho1
# In short: as §1
# AgSla1-D1-D2 = molecular target: AgSla1-D1-D2
# In short: as §1
# AgSla1-D3 = molecular target: AgSla1-D3
# In short: as §1
# CaAbp1-D1 = molecular target: CaAbp1-D1
# In short: as §1
# CaAbp1-D2 = molecular target: CaAbp1-D2
# In short: as §1
# CaBbc1 = molecular target: CaBbc1
# In short: as §1
# CaBem1-D1 = molecular target: CaBem1-D1
# In short: as §1
# CaBzz1-D1 = molecular target: CaBzz1-D1
# In short: as §1
# CaBzz1-D2 = molecular target: CaBzz1-D2
# In short: as §1
# CaCyk3 = molecular target: CaCyk3
# In short: as §1
# CaFus1 = molecular target: CaFus1
# In short: as §1
# CaHof1 = molecular target: CaHof1
# In short: as §1
# CaHse1 = molecular target: CaHse1
# In short: as §1
# CaLsb1 = molecular target: CaLsb1
# In short: as §1
# CaLsb4 = molecular target: CaLsb4
# In short: as §1
# CaMyo5 = molecular target: CaMyo5
# In short: as §1
# CaNbp2 = molecular target: CaNbp2
# In short: as §1
# CaRvs167 = molecular target: CaRvs167
# In short: as §1
# CaRvs167-3 = molecular target: CaRvs167-3
# In short: as §1
# CaSho1 = molecular target: CaSho1
# In short: as §1
# CaSla1-D1-D2 = molecular target: CaSla1-D1-D2
# In short: as §1
# CaSla1-D3 = molecular target: CaSla1-D3
# In short: as §1
# ScAbp1 = molecular target: ScAbp1
# In short: as §1
# ScBbc1 = molecular target: ScBbc1
# In short: as §1
# ScBem1-D1 = molecular target: ScBem1-D1
# In short: as §1
# ScBzz1-D1 = molecular target: ScBzz1-D1
# In short: as §1
# ScBzz1-D2 = molecular target: ScBzz1-D2
# In short: as §1
# ScCyk3 = molecular target: ScCyk3
# In short: as §1
# ScFus1 = molecular target: ScFus1
# In short: as §1
# ScHof1 = molecular target: ScHof1
# In short: as §1
# ScHse1 = molecular target: ScHse1
# In short: as §1
# ScLsb1 = molecular target: ScLsb1
# In short: as §1
# ScLsb2 = molecular target: ScLsb2
# In short: as §1
# ScLsb3 = molecular target: ScLsb3
# In short: as §1
# ScLsb4 = molecular target: ScLsb4
# In short: as §1
# ScMyo3 = molecular target: ScMyo3
# In short: as §1
# ScMyo5 = molecular target: ScMyo5
# In short: as §1
# ScNbp2 = molecular target: ScNbp2
# In short: as §1
# ScPex13 = molecular target: ScPex13
# In short: as §1
# ScRvs167 = molecular target: ScRvs167
# In short: as §1
# ScSho1 = molecular target: ScSho1
# In short: as §1
# ScSla1-D1-D2 = molecular target: ScSla1-D1-D2
# In short: as §1
# ScSla1-D3 = molecular target: ScSla1-D3
# In short: as §1
# SpAbp1-D1 = molecular target: SpAbp1-D1
# In short: as §1
# SpBbc1 = molecular target: SpBbc1
# In short: as §1
# SpBzz1-D1 = molecular target: SpBzz1-D1
# In short: as §1
# SpBzz1-D2 = molecular target: SpBzz1-D2
# In short: as §1
# SpCyk3 = molecular target: SpCyk3
# In short: as §1
# SpHof1 = molecular target: SpHof1
# In short: as §1
# SpHof1-2 = molecular target: SpHof1-2
# In short: as §1
# SpHof1-3 = molecular target: SpHof1-3
# In short: as §1
# SpHse1 = molecular target: SpHse1
# In short: as §1
# SpLsb1 = molecular target: SpLsb1
# In short: as §1
# SpLsb4 = molecular target: SpLsb4
# In short: as §1
# SpMyo1 = molecular target: SpMyo1
# In short: as §1
# SpNbp2 = molecular target: SpNbp2
# In short: as §1
# SpPex13 = molecular target: SpPex13
# In short: as §1
# SpRvs167 = molecular target: SpRvs167
# In short: as §1
# SpSla1-D1-D2 = molecular target: SpSla1-D1-D2
# In short: as §1
# SpSla1-D3 = molecular target: SpSla1-D3
# In short: as §1
binder,measurement,setting,value
GDHPKGPPPPPPPDE,SPOT peptide array binding signal intensity,AgAbp1,≤ 0
same,SPOT peptide array binding signal intensity,AgBbc1,1
same,SPOT peptide array binding signal intensity,AgBem1-D1,≤ 0
same,SPOT peptide array binding signal intensity,AgBzz1-D1,870
same,SPOT peptide array binding signal intensity,AgBzz1-D2,85
same,SPOT peptide array binding signal intensity,AgCyk3,≤ 0
same,SPOT peptide array binding signal intensity,AgFus1,3.5
same,SPOT peptide array binding signal intensity,AgHof1,≤ 0
same,SPOT peptide array binding signal intensity,AgHse1,≤ 0
same,SPOT peptide array binding signal intensity,AgLsb1,≤ 0
same,SPOT peptide array binding signal intensity,AgLsb4,11.5
same,SPOT peptide array binding signal intensity,AgMyo5,1360
same,SPOT peptide array binding signal intensity,AgNbp2,9
same,SPOT peptide array binding signal intensity,AgRvs167,0.167
same,SPOT peptide array binding signal intensity,AgSho1,11
same,SPOT peptide array binding signal intensity,AgSla1-D1-D2,6
same,SPOT peptide array binding signal intensity,AgSla1-D3,358
same,SPOT peptide array binding signal intensity,CaAbp1-D1,≤ 0
same,SPOT peptide array binding signal intensity,CaAbp1-D2,≤ 0
same,SPOT peptide array binding signal intensity,CaBbc1,≤ 0
same,SPOT peptide array binding signal intensity,CaBem1-D1,≤ 0
same,SPOT peptide array binding signal intensity,CaBzz1-D1,3200
same,SPOT peptide array binding signal intensity,CaBzz1-D2,2040
same,SPOT peptide array binding signal intensity,CaCyk3,≤ 0
same,SPOT peptide array binding signal intensity,CaFus1,≤ 0
same,SPOT peptide array binding signal intensity,CaHof1,0.25
same,SPOT peptide array binding signal intensity,CaHse1,6.5
same,SPOT peptide array binding signal intensity,CaLsb1,≤ 0
same,SPOT peptide array binding signal intensity,CaLsb4,5.5
same,SPOT peptide array binding signal intensity,CaMyo5,41
same,SPOT peptide array binding signal intensity,CaNbp2,≤ 0
same,SPOT peptide array binding signal intensity,CaRvs167,≤ 0
same,SPOT peptide array binding signal intensity,CaRvs167-3,1.25
same,SPOT peptide array binding signal intensity,CaSho1,≤ 0
same,SPOT peptide array binding signal intensity,CaSla1-D1-D2,≤ 0
same,SPOT peptide array binding signal intensity,CaSla1-D3,1.75
same,SPOT peptide array binding signal intensity,ScAbp1,≤ 0
same,SPOT peptide array binding signal intensity,ScBbc1,2.5
same,SPOT peptide array binding signal intensity,ScBem1-D1,≤ 0
same,SPOT peptide array binding signal intensity,ScBzz1-D1,4000
same,SPOT peptide array binding signal intensity,ScBzz1-D2,31.5
same,SPOT peptide array binding signal intensity,ScCyk3,≤ 0
same,SPOT peptide array binding signal intensity,ScFus1,2.5
same,SPOT peptide array binding signal intensity,ScHof1,≤ 0
same,SPOT peptide array binding signal intensity,ScHse1,7.5
same,SPOT peptide array binding signal intensity,ScLsb1,≤ 0
same,SPOT peptide array binding signal intensity,ScLsb2,≤ 0
same,SPOT peptide array binding signal intensity,ScLsb3,≤ 0
same,SPOT peptide array binding signal intensity,ScLsb4,≤ 0
same,SPOT peptide array binding signal intensity,ScMyo3,1390
same,SPOT peptide array binding signal intensity,ScMyo5,1300
same,SPOT peptide array binding signal intensity,ScNbp2,≤ 0
same,SPOT peptide array binding signal intensity,ScPex13,≤ 0
same,SPOT peptide array binding signal intensity,ScRvs167,0.333
same,SPOT peptide array binding signal intensity,ScSho1,≤ 0
same,SPOT peptide array binding signal intensity,ScSla1-D1-D2,≤ 0
same,SPOT peptide array binding signal intensity,ScSla1-D3,≤ 0
same,SPOT peptide array binding signal intensity,SpAbp1-D1,≤ 0
same,SPOT peptide array binding signal intensity,SpBbc1,1.25
same,SPOT peptide array binding signal intensity,SpBzz1-D1,42
same,SPOT peptide array binding signal intensity,SpBzz1-D2,1.5
same,SPOT peptide array binding signal intensity,SpCyk3,≤ 0
same,SPOT peptide array binding signal intensity,SpHof1,≤ 0
same,SPOT peptide array binding signal intensity,SpHof1-2,1.5
same,SPOT peptide array binding signal intensity,SpHof1-3,≤ 0
same,SPOT peptide array binding signal intensity,SpHse1,85.2
same,SPOT peptide array binding signal intensity,SpLsb1,0.5
same,SPOT peptide array binding signal intensity,SpLsb4,≤ 0
same,SPOT peptide array binding signal intensity,SpMyo1,1500
same,SPOT peptide array binding signal intensity,SpNbp2,≤ 0
same,SPOT peptide array binding signal intensity,SpPex13,2
same,SPOT peptide array binding signal intensity,SpRvs167,9
same,SPOT peptide array binding signal intensity,SpSla1-D1-D2,9
same,SPOT peptide array binding signal intensity,SpSla1-D3,≤ 0
